Screens (PubChem BioAssay)
HepG2 tox – kills HepG2 cells in TGF-b inhibitor counter-screen | Potency, µM (top dose mostly 46.1 µM), for the others: at the highest dose activity change, negative = cytotoxicity, most hits filed as cytotoxic | AID 588856 | hit rate 0.76% among 410,000 | HepG2 CAGA-GFP viability, ATP luminescence, 18 h
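CellTiter-Glo luminescence gave cytotoxicity after 18 hours at 37 degrees C. The cells were HepG2 CAGA-GFP in 1% FBS DMEM, stimulated with 500 pg/mL TGF-beta after compound addition. %Activity was normalised to no-cell wells (complete cell-killing) and DMSO (no toxicity), and curves were fitted and classified.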
DT40 TDP1 no CPT – qHTS for Inhibitors of human tyrosyl-DNA phosphodiesterase 1 (TDP1): qHTS in cells in absence of CPT; hit rate 15% among 420,000; AID 686978, 2013; Potency, µM (titrated, usually from 46.2 µM), for the others: at the top dose activity change, negative = growth inhibition, hits mostly inhibitors; DT40 Tdp1-/- hTDP1 cells, no CPT, ATP luminescence, 48 h; also: % is scaled to controls: 0 for no effect and ±100 for the full control effect; nearly all actives have a fitted effect of over 55% in size
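Growth of hTDP1-complemented DT40 Tdp1-knockout cells is measured by ATP luminescence after at least 48 hr compound exposure at 37 °C, with DMSO substituting for the 20 nM CPT used in the parallel screen.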
DT40 TDP1 CPT – DT40-hTDP1 cell growth loss with CPT | chicken DT40 Tdp1-/-;hTDP1 cells + 20 nM CPT, ATP luminescence, 48 h | Potency, µM (top dose mostly 46.2 µM), for inactives: top-dose activity change, negative = growth inhibition, most hits filed as inhibitors | hit rate 12% among 420,000; also: % is scaled to controls: 0 for no effect and ±100 for the full control effect; nearly all actives have a fitted effect of over 55% in size
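Cell growth measured by CellTiter-Glo luminescence after a minimum 48 h, 37 C compound exposure with 20 nM CPT in Tdp1-knockout DT40 cells stably expressing hTDP1, seeded 400/well; qHTS titration format.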
HT1080NT lethal – kills 2HG-producing HT-1080-NT fibrosarcoma cells; HT-1080-NT fibrosarcoma viability, CellTiter-Glo ATP luminescence, 48 h; Potency, µM (highest dose often 46.1 µM), without a hit: at the top dose activity, negative = less viability, most hits filed as cytotoxic; hit rate 1.6% among 360,000;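 also: NT is the 2HG producing partner of a matched IDH1 knockdown line; 0% = DMSO-treated cells and -100% = media-only wells without cells; nearly all actives have a fitted effect of over 55% in size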
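Read-out is CellTiter-Glo luminescence after 10 minutes at room temperature, following 48 hours' compound treatment of HT-1080-NT cells (750 cells/well, RPMI, 5% FBS, 37 degrees C).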
TGFb SMAD3 inh – inhibitors of TGF-b signaling. AID 588855. HepG2 CAGA-GFP TGF-b/SMAD3 reporter, GFP fluorescence, 18 h; TGF-beta stimulated, 500 pg/mL final. Potency, µM (highest dose often 46.1 µM), for inactives: at the top dose activity, negative = inhibition, actives largely listed as inhibitors. hit rate 1.2% among 410,000; also: % is scaled to controls: 0 for no effect and ±100 for the full control effect; nearly all actives have a fitted effect of over 65% in size
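Per well, imaged GFP fluorescence of HEPG2 CAGA-GFP cells gives the signal; cells get compound, then TGF-beta (500 pg/mL final), 18 h at 37 degrees C; %Activity versus -TGF-beta and +DMSO controls.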
HT1080 IDH1KD tx – HT-1080 IDH1 knockdown cell toxicity (counter line). Potency, µM (doses to about 46.1 µM), for the others: at the highest dose activity, negative = toxicity, hits mostly cytotoxic. HT-1080 IDH1 knockdown viability, ATP luminescence, 48 h. hit rate 2% among 360,000;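 also: 0% = DMSO wells and -100% = cell-free medium wells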
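HT-1080-IDH1KD cells (IDH1 knocked down), 750/well in RPMI with 5% FBS, treated with compound 48 h at 37 degrees C. Viability by CellTiter-Glo luminescence, normalised to DMSO and no-cell wells; concentration-response curves classed.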
Starred values were filed as active, the others as inactive; ? = inconclusive; nt = no result given; ! = not active in a repeat; [ ] = dose if it differs, or a comment. Compounds with a hit are over-represented: about 17% of the library has one in this group of screens. Calls follow the shape of the dose curve; as a rule, active = well fitted curve in the direction sought with a large enough effect; inconclusive = small, poorly fitted or top-dose-only effect, or another doubt; inactive = no such curve, though single readings can be large; an effect the other way counts as inactive or inconclusive. Potency is read from the fitted curve at half-maximal effect.

SMILES	HepG2 tox	DT40 TDP1 no CPT	DT40 TDP1 CPT	HT1080NT lethal	TGFb SMAD3 inh	HT1080 IDH1KD tx
Cc1ncc(CO)c2c1Oc1nc(-c3ccccc3Cl)nc(SCc3ccccc3F)c1C2	-5%	15µM*	15µM*	nt	-20%	nt
CC1CCCC(=O)CCC/C=C/c2cc(O)cc(O)c2C(=O)O1 (configuration not stated)	nt	-15%	3%	nt	nt	nt
CCNC(=O)CCSc1nc2cc(Cl)ccc2o1	3%	?	-5%	17%	?	16%
CCN(CC)C(=O)c1ccc(NC(=O)c2cccc(C(F)(F)F)c2)cc1	-13%	?	-15%	2%	-13%	11%
Cc1ccc(Cl)cc1N1CCN(C(=O)c2cn(C)c(=O)c3c2c2ccccc2n3C)CC1	-10%	18µM*	?	2%	-8%	-1%
O=C(c1cc(C(=O)NCc2ccc(Cl)cc2)c(=O)n(Cc2ccc(Cl)cc2)c1)c1cc(F)ccc1O	-4%	?	?	-16%	1%	-19%
CCOP(=O)(OCC)C1(O)C(=O)Nc2ccc(Br)cc21 (configuration not stated)	-2%	16µM*	?	1%	0%	1%
Cc1ccc2c(c1)CC1(CN2C)C(=O)NC(=O)N(C(C)C)C1=O (configuration not stated)	14%	?	18µM*	19%	-1%	11%
COc1ccc(C(=O)N2CCOCC2)cc1S(=O)(=O)N1CCC(C)CC1	8%	-10%	-3%	14%	11%	15%
CC[N+](CC)(CC)CCOC(=O)C(C1CCCC1)C1CCCC1	nt	11µM*	?	nt	nt	nt
CCCCCn1c(=O)c(C(=O)Nc2ccccc2C)c(O)c2ccccc21	-4%	2%	21%	18%	2%	9%
CNC(=O)COC(=O)c1ccc(-c2nc3ccccc3s2)s1	-15%	?	-26%	-5%	-1%	0%
Cc1ccc(CNC(=O)CCCn2c(=O)c3sccc3n(CC(=O)Nc3c(C)cccc3C)c2=O)cc1	3%	-16%	-2%	nt	1%	nt
Cn1cc(C2=C(c3cn(C4CCN(Cc5ccccn5)CC4)c4ccccc34)C(=O)NC2=O)c2ccccc21	nt	-5%	5%	nt	nt	nt
CC(C)c1c(C(=O)N(C)Cc2cccc3ncccc23)cnn1-c1nccc(-c2ccccc2F)n1	nt	8.2µM*	4.1µM*	nt	nt	nt
Cc1cc(/C=C2\C(=O)NC(=O)N(c3ccc(Cl)cc3)C2=O)c(C)n1-c1sc2c(c1C#N)CCCC2	-47%	?	?	-14%	3.5µM*	?
CC(=O)OC1CCC23C(=O)OC45CCC(C6=CC(=O)OC6)C4(C)CCC2C5CCC3(O)C1 (configuration not stated)	nt	10µM*	12µM*	nt	nt	nt
Cc1ccc(S(=O)(=O)N(CC(=O)NCCSc2ccc(Cl)cc2)c2ccccc2C)cc1	-11%	23µM*	21µM*	nt	?	nt
C=CCn1c(O)c(C(C)=NCCC(c2ccccc2)c2ccccc2)c(=O)[nH]c1=O	-6%	16µM*	21µM*	-3%	0%	4%
Oc1ccc2ccccc2c1CN1CC=C(c2ccccc2)CC1	9%	-25%	-8%	2%	5%	4%
COCc1c(C(=O)N2CCC(c3ccccc3)CC2)cnn1-c1nccc(-c2cc(C)sc2C)n1	nt	?	-11%[9.04 µM]	nt	nt	nt
Cc1cccc(C)c1-n1nnnc1C(c1cccs1)N1CCC(n2c(=O)[nH]c3ccccc32)CC1 (configuration not stated)	-4%	21µM*	?	-28%	?	?
COc1ccccc1CNC(=O)C(NS(=O)(=O)c1ccc2c(c1)oc(=O)n2C)C(C)C (configuration not stated)	39%	-28%	-2%	10%	36%	9%
CN(C)CCC=C1c2ccccc2CCc2ccccc21	-26%	27µM*!	24µM*!	?	30%	23µM*
O=[N+]([O-])c1ccc(-c2ccccc2)c([As](=O)(O)O)c1	-26%	9.2µM*	13µM*	-29%	?	-26%
SMILES	HepG2 tox	DT40 TDP1 no CPT	DT40 TDP1 CPT	HT1080NT lethal	TGFb SMAD3 inh	HT1080 IDH1KD tx
O=C(NC(C(Cl)Cl)N1CCOCC1)c1ccccc1 (configuration not stated)	5%	17%	-18%	16%	-4%	13%
Cc1cccc(NC(=O)c2ncn3c2C(=O)NC[C@@H]3C)c1	-35%	?	-4%	-4%	-25%	12%
Cc1ccc(C2C(S(C)(=O)=O)=C(O)C(=O)N2c2ccccc2)cc1 (configuration not stated) (tested in a mixture with another compound)	26%	-29%	5%	-8%	21%	-4%
O=[N+]([O-])c1ccc(O)c([N+](=O)[O-])c1	10%	?	?	-19%	26%	-24%
CN1CCC(O)(c2cccs2)C(C(=O)c2cccs2)C1 (configuration not stated)	-30%	3.7µM*	1.3µM*	23µM*	?	?
CCCOC(=O)c1c(C)oc2c1cc(NS(=O)(=O)c1ccc(OCC)cc1)c1ccccc12	-13%	1µM*	1.5µM*	nt	-41%	nt
O=C(Oc1ccccc1)N1CCC2(CCN(Cc3ccncc3)CC2)CC1	nt	?	0%	nt	nt	nt
CC1([N+](=O)[O-])COP(=O)(Nc2cccc(Br)c2)OC1 (configuration not stated)	-5%	?	-11%	2%	6%	8%
CN(C)C(=O)Oc1ccc(Cl)c2ccccc12	3%	-6%	-1%	2%	11%	-1%
CCCCCCCCCCCCCCCC(=O)O[C@@H]1[C@@H](O)[C@@H](O)[C@@H]([C@H](NC(=O)[C@@H]2C[C@@H](CCC)CN2C)[C@H](C)Cl)O[C@@H]1SC	nt	?	24µM*	nt	nt	nt
c1ccc(OCc2ccc(CCCN3CCOCC3)cc2)cc1	-15%	21µM*	?	-7%	-23%	-15%
COCC(=O)Nc1nnc(SCC(=O)NCc2cccs2)s1	-1%	-16%	-25%	0%	?	3%
COc1ccc(NS(=O)(=O)c2ccc3c(c2)oc(=O)n3C)cc1Cl	5%	16µM*	13µM*!	2%	?	0%
CC(=O)Oc1ccc(Cl)c2cccnc12	nt	8.2µM*	3.7µM*	nt	nt	nt
O=C(Oc1ccc2ccc(OC(=O)N3CCCCCC3)cc2c1)N1CCCCCC1	9%	21µM*	12µM*	4%	?	2%
Cn1c(O)c(C=Nc2ccc(F)cc2)c(=O)[nH]c1=O	-4%	-21%	-3%	-5%	-4%	-1%
